Measured values as given in PubChem BioAssay (Tox21).
Inconclusive results are not listed. Unmarked numbers belong to inactive results. Calls of active or inactive are those of the source. Calls come from the whole dose curve; as a rule, active = well fitted cell-killing curve with a large enough effect in the repeat runs; inconclusive = weak or mixed curves, or effect the other way; inactive = flat fitted curve, though single readings scatter.

experiment: Nuclear factor erythroid 2-related factor 2/antioxidant responsive element (Nrf2/ARE) small molecule agonists: qHTS cell viability counter screen in human keratinocytes (AID 1919968); conditions: KeratinoSens HaCaT ARE cells viability, CellTiter-Fluor, 24 h; series mostly up to 92.4 µM; activity change, negative = cytotoxicity: at the top concentration; note: nearly all actives have a fitted effect of over 55% in size
Text: U.S. Tox21 Program National Center for Advancing Translational Sciences [NCATS] Division of Preclinical Innovation [DPI] U.S. Environmental Protection Agency [EPA] National Institutes of Environmental Health Sciences [NIEHS] National Toxicology Program [NTP] U.S. Food and Drug Administration [FDA] Tox21 Assay Overview: Oxidative stress has been implicated in the pathogenesis of a variety of diseases ranging from cancer to neurodegeneration. The antioxidant response element (ARE) signaling pathway plays an important role in the amelioration of oxidative stress. The KeratinoSens (Givaudan, Switzerland) is an in vitro test method which quantifies luciferase induction as a measure of activation of Keap1-Nrf2-antioxidationt/electrophile response element (ARE) dependant pathway in HaCaT human keratinocytes stably transfected with a selectable plasmid. The KeratinoSens assay is a cell-based assay with a reporter cell line to detect potential skin sensitizers by their ability to induce the Nrf2/ARE-response. The activation of the report gene under culture conditions can be detected by ONE-Glo Luciferase Assay System (Promega, Madison, WI). This cell line has been used to screen the Tox21 10K compound library to identify agonists that induce oxidative stress. The cytotoxicity of the Tox21 compound library against the KS-ARE cell line was tested in parallel by measuring the cell viability using CellTiter- Fluor assay system (Promega, Madison, WI) in the same wells.
Tox21 Assay Protocol Summary: HaCaT derived cell line KeratinoSens were dispensed at 1,500 cells/5uL/well in 1536-well white wall/solid bottom plates using a Multidrop Combi (ThermoFisher Scientific, Waltham, MA) dispenser. After the assay plates were incubated at 37 C/5% CO2 for 5 h, 23 nL of compounds dissolved in DMSO, positive controls or DMSO only was transferred to the assay plate by a pintool workstation (Kalypsys, San Diego, CA). The plates were incubated at 37 C/5% CO2 for 23 h, followed by addition of 1uL/well of CellTiter-Fluor reagent into the assay plates using a Flying Reagent Dispenser (Aurora Discovery, San Diego, CA) for cell viability readout that measures cytotoxicity. After 1 h incubation at 37 C/5% CO2 the fluorescence intensity was measured using a ViewLux (PerkinElmer, Shelton, CT) plate reader.
% is set by controls: 0 for no effect and ±100 for the full control effect; potency is the fitted concentration of half-maximal effect.

Structure (SMILES) | activity change, negative = cytotoxicity | Potency
OCc1c[nH]c2ccccc12 | -6.11% | –
O=C1CCCN1C1CCCCC1 | 1.57% | –
C=C(C)[C@@H]1CC=C(C)C(=O)C1 | -1.26% | –
COc1ccc(S(=O)(=O)N2C(=O)[C@@](c3ccccc3OC)(N3C[C@H](O)C[C@H]3C(=O)N(C)C)c3cc(Cl)ccc32)c(OC)c1 | -19.2% | –
CN(C)CCOC(c1ccccc1)c1ccc(Br)cc1 (stereo not given) | -0.393% [at 42.5 µM] | –
CC1=C(C(=O)O)N2C(=O)[C@@H](NC(=O)[C@H](N)c3ccc(O)cc3)[C@H]2SC1 | 4.09% [at 42.5 µM] | –
CC1=C(CC(=O)O)c2cc(F)ccc2/C1=C\c1ccc(S(C)(=O)=O)cc1 | 1.74% [at 42.5 µM] | –
Cc1ccc(O)c(C(=O)c2ccccc2)c1 | -4.73% | –
O=c1[nH]nc(-c2ccc([N+](=O)[O-])o2)o1 | -22% | –
O[Si](c1ccccc1)(c1ccccc1)c1ccccc1 | 20.8% | –
CCCCN | -7.11% [at 42.5 µM] | –
Nc1ncn([C@H]2C[C@H](O)[C@@H](CO)O2)c(=O)n1 | -2.58% [at 42.5 µM] | –
O=C(O)c1nc(Cl)c(Cl)c(Cl)c1Cl | 3.69% | –
CC(=O)OCC(=O)[C@@]12OC(C)(C)O[C@@H]1C[C@H]1[C@@H]3C[C@H](F)C4=CC(=O)C=C[C@]4(C)[C@@]3(F)[C@@H](O)C[C@@]12C | 2.47% [at 42.5 µM] | –
CCC(C)(CN(C)C)OC(=O)c1ccccc1 (stereo not given) | 24% [at 42.5 µM] | –
CC(=O)OCC1=C(C(=O)O)N2C(=O)[C@@H](NC(=O)CSc3ccncc3)[C@H]2SC1 | -3.9% [at 42.5 µM] | –
Cc1cc(C(C#N)c2ccc(Cl)cc2)c(Cl)cc1NC(=O)c1cc(I)cc(I)c1O (stereo not given) | – | 29.8 µM (active)
COC(=O)CCCCCCCC(=O)OC | 6.59% | –
C[C@H]1c2cccc(O)c2C(O)=C2C(=O)[C@]3(O)C(O)=C(C(N)=O)C(=O)[C@@H](N(C)C)[C@@H]3[C@@H](O)[C@@H]21 | 10.9% [at 42.5 µM] | –
O=C1CCCC(=O)O1 | 4.78% | –

Structure (SMILES) | activity change, negative = cytotoxicity | Potency
c1ccc(CN(Cc2ccccc2)Cc2ccccc2)cc1 | 9.45% | –
N[C@@H]1CONC1=O | 0.0467% [at 42.5 µM] | –
N#Cc1ccc(C(c2ccc(C#N)cc2)n2cncn2)cc1 | -4.77% [at 42.5 µM] | –
O=C(O)CCc1nc(-c2ccccc2)c(-c2ccccc2)o1 | 5.21% [at 42.5 µM] | –
C=CCOC(=O)COCCC(C)C | -0.417% | –
COC(OC)(C(=O)c1ccccc1)c1ccccc1 | 7.14% | –
Cc1cc(CCN2CCN(c3nsc4ccccc34)CC2)cc2c1NC(=O)CC2(C)C | – | 48.6 µM (active)
OCCN1CCOCC1 | 2.37% | –
C[C@@H](O)C(=O)O | -5.86% | –
Cc1ccc([N+](=O)[O-])cc1Cl | -1.26% | –
O=C(NO)C1(NS(=O)(=O)c2ccc(Oc3ccc(F)cc3)cc2)CCOCC1 | 0.121% | –
C/C=C(\C)C(C)=O | 0.0103% | –
O=C(O)c1ccccc1-c1ccc(C(F)(F)F)cc1 | 6.8% [at 42.5 µM] | –
CCCCCSCCCCC | -5.72% | –
CCCCN(CCC(=O)OCC)C(C)=O | -5.69% | –
CC1(C)CCC[C@]2(C)[C@H]3CCO[C@]3(C)CC[C@@H]12 | 0.0466% | –
CC1(CO)CN(c2ccccc2)NC1=O (stereo not given) | -1.63% | –
COC(=O)Nc1nc2ccc(C(=O)C3CC3)cc2[nH]1 | 4.9% [at 42.5 µM] | –
CC1(C)CCC(C)(C)c2cc(C(=O)Nc3ccc(C(=O)O)cc3)ccc21 | -17.9% | –
OC[C@H]1O[C@@H](n2cnc3c(=S)nc[nH]c32)[C@H](O)[C@@H]1O | 12.1% [at 42.5 µM] | –
